# The whole screen tested about 87,000 compounds, of which about 540 (0.62%) were called active. The rule behind the calls is not given here. The entries come from a sample that favours actives as a whole. Measured potencies and affinities stand elsewhere.
# Experiment: MT1-MMP gene expression reporter suppression – cell-based, luciferase reporter, luminescence (AID 618);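 note: actives suppress MT1-MMP promoter-driven transcription so potencies describe inhibitors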
# Conditions: MT1-MMP promoter luciferase reporter cells
row,SMILES,outcome
1,COc1ccc(Br)c(C(=O)Nn2c(C)nc3ccccc3c2=O)c1,inactive
2,Cn1cc(C(=O)c2ccccc2)cc1-c1nc2ccccc2n1C,inactive
3,O=C(Nc1ccc(CN2CCOCC2)cc1)c1cccc(F)c1,inactive
4,CCC(=O)c1ccc(OCCSc2ncccn2)cc1,inactive
5,Cc1ccc(/C=C/C(=O)c2ccccc2)cc1,inactive
6,COc1cccc(C(=O)/C=C/Nc2cc(C)ccc2O)c1,inactive
7,CN(C)CCCNC(=O)c1ccc(-c2ccccc2)cc1,inactive
8,COc1ccc(Cc2nnc3n2N=C(c2cc4ccccc4o2)CS3)cc1OC,inactive
9,CC1=C(C)/C(=N\OS(=O)(=O)c2ccccc2)C=CC1=O,inactive
10,CCC1(c2ccccc2)NC(=O)N(CC(=O)Nc2cccc(C#N)c2)C1=O (stereo unspecified),inactive
11,COc1cc(-c2nc3ccccc3s2)ccc1O,inactive
12,COc1ccc(CSc2nnc(C)n2N)cc1,inactive
13,c1ccc(-c2nnc(-c3ccccn3)nn2)nc1,inactive
14,COc1ccc(-c2nnc(SCC(=O)N3c4ccccc4Sc4ccccc43)o2)cc1,inactive
15,CC(C)(C)C(=O)NC1CCN(S(C)(=O)=O)CC1,inactive
16,Cc1ccc2c(c1)-c1ccccc1S(=O)(=O)N2,inactive
17,Cc1cc(N)n(-c2nc(-c3cccnc3)nc3ccccc23)n1,inactive
18,Cc1ccc2nc(-c3cccc(S(=O)(=O)N(C)C)c3)cn2c1,inactive
19,O=C(Nc1nc(-c2ccccn2)cs1)C1COc2ccccc2O1 (stereo unspecified),inactive
20,CCn1cc(Br)c(C(=O)Nc2cccc(SC)c2)n1,inactive
21,CC(=O)Nc1ccc(-c2cn3ccsc3n2)cc1,inactive
22,CCc1ccc2[nH]c(=O)c(C(c3nnnn3Cc3ccccc3)N3CCOCC3)cc2c1 (stereo unspecified),inactive
23,COC(=O)C1=C(C)NC(C)=C(C(=O)OC)C1c1ccc2ccccc2n1,inactive
24,Brc1ccc(OCc2nc(-c3ccccn3)n[nH]2)cc1,inactive

row,SMILES,outcome
1,CC(C)(/C=N/O)/[N+]([O-])=C/c1ccco1,inactive
2,CCN(CC)C(=O)N1CCn2c(nc3ccccc32)C1,inactive
3,O=C1CC(c2ccccc2)n2nc(NC(=O)c3cccs3)nc2N1 (stereo unspecified),inactive
4,CCc1nnc(NC(=O)C2COc3ccccc3O2)s1 (stereo unspecified),inactive
5,CCOC(=O)c1[nH]c(C)c(C(=O)Nc2ccccc2C)c1C,active
6,CN(C)c1ccc(C(=O)C(O)c2ccccc2)cc1 (stereo unspecified),inactive
7,Cc1ccc(C)c(CN2C(=O)C3(OCCCO3)c3ccccc32)c1,inactive
8,COc1ccc(-c2nsc3c(N4CCN(S(=O)(=O)c5ccccc5)CC4)ncnc23)cc1,inactive
9,COc1cccc(C=Nc2cc(C)on2)c1O,inactive
10,C/C(=C\C(=O)c1ccc(C)cc1)Nc1cccc(O)c1,inactive
11,CCOC(CNC(=O)c1ccc2nc(N3CCC(C)CC3)sc2c1)OCC,inactive
12,Cc1cc(N2CCCC2=O)cc(C)c1S(=O)(=O)NCCOc1ccc(C(C)(C)C)cc1,inactive
13,Fc1ccc(Cn2c(-c3cscn3)nc3ccccc32)c(Cl)c1,inactive
14,CCCN1Cc2cccc(C(=O)NCc3ccc4c(c3)OCO4)c2C1=O,inactive
15,CC1=CC(C)(C)Nc2ccc(OC(=O)c3ccco3)cc21,active
16,CCOC(=O)CSc1nc(C)c2ccc(C)cc2n1,inactive
17,CCOC(=O)CSC1=C(C#N)C(c2ccccc2OC)CC(=O)N1 (stereo unspecified),inactive
18,COCCn1c(=O)c2c3c(sc2n(CC(N)=O)c1=O)CCCC3,inactive
19,Cc1cc(S(=O)(=O)Nc2ccc(N(C)C)cc2)c(C)s1,inactive
20,CCOC(=O)c1oc2ccccc2c1CSc1nnnn1-c1ccc(C)cc1,inactive
21,O=C(O)c1cnn(-c2ccccc2)c1-n1cccc1,inactive
22,c1ccc(Cn2c(Nn3cnnc3)nc3ccccc32)cc1,inactive
23,CCc1ccc(-c2nc(-c3ccncc3)no2)cc1,inactive
24,O=C(c1cccc(Cl)c1)N1CCN(c2ccccn2)CC1,inactive

row,SMILES,outcome
1,Cc1cccc(-n2ncc(C#N)c2N)c1,inactive
2,O=C(c1cc(-c2ccc(Cl)cc2Cl)on1)N1CCOCC1,active
3,CCCCN1CC(C(=O)NCc2ccc(C)cc2)CC1=O (stereo unspecified),inactive
4,COc1cccc(-c2cn3nc(C)c(C)nc3n2)c1,inactive
5,S=c1sc2c(N3CCOCC3)ncnc2n1-c1ccccc1,inactive
6,O=C(Cc1ccc(Br)cc1)OCC(=O)c1ccc2c(c1)OCCO2,inactive
7,Cc1cc(NC(=O)CCCC(=O)Nc2ccc(F)cc2)no1,inactive
8,COc1ccc(OC)c(CNn2c(-c3cccc(C)c3)nc3ccccc3c2=O)c1,inactive
9,CC1=C(C(=O)OCc2ccccc2)C(c2ccc3ccccc3c2)NC(=O)N1CCCCCC(=O)O (stereo unspecified),inactive
10,CCN(CC)S(=O)(=O)c1ccc(C2CNC(=O)C2)cc1 (stereo unspecified),inactive
11,Cc1ccc2nc(SCC(=O)Nc3cc(C(F)(F)F)ccc3N3CCOCC3)[nH]c2c1,active
12,Cc1ccc(C(=O)N/N=C/c2sc(=O)n(Cc3cccc(C(=O)O)c3)c2Cl)cc1,inactive
13,O=C(NC1CCN(C(=O)N2c3ccccc3Sc3ccccc32)CC1)c1ccco1,inactive
14,COc1ccc(N2CCN(C(=O)c3ccc(CS(=O)(=O)c4ccc(OC)cc4)o3)CC2)cc1,inactive
15,CCN(CC)CCCNC(=O)c1sc2nc(-c3ccc(F)cc3)cn2c1C,inactive
16,COC(=O)c1c(O)c2ccccc2[nH]c1=O,inactive
17,OCCN1CCN(CCCN2c3ccccc3Sc3ccc(Cl)cc32)CC1,inactive
18,O=S(=O)(Nc1ccccn1)c1ccc(C2CCCCC2)cc1,inactive
19,CCc1c(-c2ccccc2)nc2nc(C)c(C)nn12,inactive
20,Cc1[nH]nc2c1C(c1ccc(Cl)cc1)C(C#N)=C(N)O2 (stereo unspecified),inactive
21,Cc1ccc(C)c(OCCCC(=O)O)c1,inactive
22,CC(C)CNC(=O)c1ccccc1NC(=O)c1ccccc1N(C)S(C)(=O)=O,inactive
23,CCN(CC)S(=O)(=O)c1ccc(NC(=O)CN(c2ccc(OC)cc2OC)S(C)(=O)=O)cc1,inactive
24,COC(=O)N1CC=CC1(C)C(=O)NCC1CC1 (stereo unspecified),inactive

row,SMILES,outcome
1,O=C(CNC(=O)c1ccco1)NCC(=O)OCc1cccc(Cl)c1,inactive
2,Cc1nc(Cl)sc1C(=O)O,inactive
3,CCOC(=O)Nc1cccc(Nc2ccccc2)c1,inactive
4,Cc1ccc(-c2cc(=O)[nH][nH]2)c(C)c1,inactive
5,COc1ccc(-c2nnc3ccc(SCC(=O)N4CCCC4)nn23)cc1,inactive
6,Cc1c(C(=O)OCC(C)C)[nH]c2c1C(=O)CC(c1cccs1)C2 (stereo unspecified),inactive
7,O=S(=O)(c1ccc2c(c1)OCCO2)N1CCN(c2nc3ccccc3s2)CC1,inactive
8,CCOCCCNC(=O)c1ccc2c(c1)OCO2,inactive
9,CCn1ncc(Br)c1C(=O)Nc1ccc(Cl)cn1,inactive
10,COc1ccc(C(CNC(=O)c2ccc(-n3cnnn3)cc2)N2CCOCC2)cc1 (stereo unspecified),inactive
11,CC(C)(C)C1CCc2c(sc(NC(=O)CSc3ncn[nH]3)c2C#N)C1 (stereo unspecified),inactive
12,O=C1CC(c2ccco2)c2ccc3ccccc3c2N1 (stereo unspecified),inactive
13,Cc1ccc(-n2nc3c(c2NC(=O)c2c(-c4ccccc4Cl)noc2C)CS(=O)(=O)C3)c(C)c1,inactive
14,CC(=O)Nc1ccc(C(=O)CSc2nnnn2C(C)C)cc1,inactive
15,CSCC[C@H](NC(=O)OC(C)(C)C)c1nnc(SCC(N)=O)o1,inactive
16,Cc1c(C(=O)OCc2ccccc2)[nH]c2c1C(=O)CC(c1ccco1)C2 (stereo unspecified),active
17,CCOC(=O)N1CCN(C(=O)c2ccc3nc(N4CCC(C)CC4)sc3c2)CC1,inactive
18,CCOC(=O)c1c(NC(=O)CCl)sc(C(=O)N(CC)CC)c1C,active
19,O=c1cc(-c2ccccc2)[nH]c2ccccc12,inactive
20,COc1ccc(NC(=O)CCn2nnc(-c3ccc(C)cc3)n2)cc1OC,inactive
21,COc1ccc(C2=NN(CN3C(=O)C(=O)c4ccccc43)C(c3ccc(C)cc3)C2)cc1 (stereo unspecified),inactive
22,COc1ccc2cc(C#N)c(SCC(=O)N3CCCC3)nc2c1,inactive
23,Cc1ccccc1OCC(=O)Nn1c(COc2ccccc2)nc2ccccc2c1=O,inactive
24,O=C(NCc1ccc2c(c1)OCO2)c1ccccn1,inactive

row,SMILES,outcome
1,CCCCOc1cccc(C(=O)O)c1,inactive
2,COC(=O)CNC(=O)[C@@]1(C)C=C[C@@H](Cc2ccccc2)N1C(C)=O,inactive
3,CC(=O)N(/N=C1\Sc2ccccc2C1=O)c1ccccc1C,inactive
4,CC(C)CCNC(=O)C1C2C=CC3(CN(Cc4ccccc4Cl)C(=O)C13)O2 (stereo unspecified),inactive
5,Cc1ccc(S(=O)(=O)N(C)Cc2ccc(-c3nnc4n3CCC4)cc2)cc1,inactive
6,COc1ccccc1Nc1nc(NCCO)c2ccccc2n1,inactive
7,COc1ccccc1NC(=O)c1ccc(COc2ccccc2OC)o1,inactive
8,CCC(=O)N(Cc1ccc(S(N)(=O)=O)cc1)C1CC(=O)N(c2ccc(OC)cc2)C1=O (stereo unspecified),inactive
9,COC(=O)c1ccc(OC(=O)c2ccc(OC)c(OC)c2)c(OC)c1,inactive
10,COc1ccc(-c2n[nH]c(C)c2-c2cc(OC)ccc2O)cc1,inactive
11,Cc1c(C(=O)OCC2CCCO2)[nH]c2c1C(=O)CC(c1ccco1)C2 (stereo unspecified),inactive
12,Cc1ccc(NC2=NC(c3ccc(O)cc3)n3c(nc(C)cc3=O)N2)cc1 (stereo unspecified),inactive
13,O=S(=O)(c1ccc(S(=O)(=O)N2CCCC2)cc1)N1CCCCCC1,inactive
14,O=C(Nc1nccs1)c1ccc(COc2ccccc2Br)o1,inactive
15,CCC(=O)Nc1ccc2oc(-c3cccc(C)c3)nc2c1,active
16,O=C(CSc1ccccc1)Nc1ccncc1,inactive
17,COc1ccc(C(=O)c2ccccc2)c(O)c1,inactive
18,CCOC(=O)C1=C(C)N(Cc2ccccc2)C(=O)NC1c1ccc(OC)cc1 (stereo unspecified),inactive
19,CO/N=C/C(=N\Nc1ccc(OC)cc1)C(=O)c1ccc(OC)cc1,inactive
20,N#CC1=C(N)SC(N)=C(C#N)C1C1CC=CCC1 (stereo unspecified),inactive

# From PubChem BioAssay AID618 (Sanford-Burnham Center for Chemical Genomics, 2007)
